Experimental data as given in PubChem BioAssay (NCI).
Compounds without any hit were thinned out: in the full panel of roughly 83,000, 20% have a hit.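 96-well plates, one dose, 48 hours. Percent growth reported; active if below 10.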 Values without a mark were called inactive. Activity calls are given as the source filed them.

System: 786-0 renal
Test: NCI-60 one-dose screen, 48 h (100 = growth as untreated, 0 = no growth, -100 = all killed)
Details: 10 µM unless noted

Structure (SMILES)	growth
COc1cc(C(=O)n2nc(N3CCN(C)CC3)c3cc(N)ccc32)cc(OC)c1OC	24.7%
O=C1N[C@@H]2NC(=[N+]3CCOCC3)N[C@@H]2N1	98.8%
N#Cc1c(N)nnn1Cc1cc(=O)oc2c1ccc1ccccc12	102%
COc1cc(OC)cc(C2=C3CC[C@@H]4[C@H](CC[C@]5(C)C(=O)CC[C@@H]45)C3=CC3C(O)c4cccnc4N4C(=O)COC234)c1 (stereo not given in full)	98.5%
C=C(C)[C@@H]1CC[C@]2(C(=O)N3CCN(C)CC3)CC[C@]3(C)[C@H](CC[C@@H]4[C@@]5(C)CC(=C/c6ccncc6)/C(=N/O)C(C)(C)[C@@H]5CC[C@]43C)[C@@H]12	74.6%
CN1CCN(Cc2ccc3c(NNC(=O)c4ccccc4)nc4cc(F)ccc4n23)CC1	26.4%
CCOC(=O)c1c2c(n3ccc(C)cc13)C(=O)c1ccccc1C2=O	97.3%
CCCC(=O)NC(c1ccc2c(c1)OCO2)c1ccc2cccnc2c1O (stereo not given)	19.8%
Cc1nc2sc(C(=O)Nc3ccccc3)c(N)c2cc1C(=O)c1ccccc1	44.4%
COC(=O)c1ccc2c(c1)C(=O)c1c-2n(CCCN)c(=O)c2cc([N+](=O)[O-])ccc12	-98.5% (active)
CO[C@]12C=C/C(=C(/C(=O)OCc3cccnc3)C(=O)CCCCCCCC[C@@]3(OC)C=C/C(=C(/C(=O)OCc4cccnc4)C(=O)CCCCCCCC1)O3)O2	-38.4% (active)
Brc1c2c(c(Br)c3ccccc13)CCCC2	102%
Cc1cc2c([nH]1)CSc1cc(S(=O)(=O)c3ccccc3)c(=O)[nH]c1-2	21.5% [100 µM]
CC1=C(Nc2ccc(N3CCN(C)CC3)cc2)C(=O)c2cncnc2C1=O	107%
CCCCCCC1(C)NCCO1 (stereo not given)	102%
C#CCOc1cccc(Nc2ncnc3ccc(NC(=O)CCl)cc23)c1	-81.9% (active)
COc1ccc(C(=O)C2C(c3ccc(OC)cc3)CN(C)C23C(=O)Nc2ccccc23)cc1 (stereo not given)	96%
CCN(CC)CCNC(=O)c1cn2ncnc(Oc3ccc(NC(=O)Nc4ccc(Cl)c(C(F)(F)F)c4)c(F)c3)c2c1C	-86.1% (active)

Structure (SMILES)	growth
CC(=O)OCc1nc(C#N)c(N(C)C)o1	95%
CN[C@]12CC3(C=CC(=O)C=C3)O[C@@]1(Cc1ccc(OC)cc1)N(C)C(=O)N2	6.84% (active)
C=C(CNCCc1ccc(O)cc1)[C@@H]1CC[C@]2(CO)CC[C@]3(C)[C@H](CC[C@@H]4[C@@]5(C)CCC(NCCO)C(C)(C)[C@@H]5CC[C@]43C)[C@@H]12 (stereo not given in full)	-92.1% (active)
O=C1/C(=C\c2cn(-c3ccccc3)nc2-c2ccc(-c3cccs3)cc2)CCc2ccccc21	73.2%
Cc1ccc(-c2nn(-c3ccccc3)cc2C=C2C(=O)ON=C2C(C)C)cc1	78.7%
CC/C(=C(/c1ccc(Cl)cc1)c1ccc(OCCN2CCCC2)cc1)c1ccc(OC)cc1	71.9%
Cc1c(-c2nc3ccc(F)cc3c(=O)[nH]2)c2ccccc2n1C	37.9%
COC1=CC(c2ccc[nH]2)=N/C1=C\c1[nH]c(C)c(C(=O)OCc2ccccc2)c1C	-49.2% (active)
COc1ccc(C/C(C)=C(/c2ccc(OCCN3CCCCC3)cc2)c2ccc(OC(=O)NCc3ccccc3)cc2)cc1	-91.6% (active)
CC(C)N1CN2C(=S)NC3C2N(C1)C(=S)N3C (stereo not given)	99.3%
CCCCN[C@H]1CC[C@@]2(C)[C@@H](CC[C@@]3(C)[C@H]2[C@H](O)C[C@H]2/C(=C(\CCC=C(C)C)C(=O)OC)[C@@H](OC(C)=O)C[C@@]23C)[C@@H]1C	99.2%
O=[N+]([O-])c1ccc(-c2nc(N3CCOCC3)c3c4c(sc3n2)CCCC4)cc1	93%
COc1cc(N2C(=O)[C@H](O)C2c2ccc(SC)cc2)cc(OC)c1OC (stereo not given in full)	11.3%
C#Cc1ccc(NC(=O)c2ccc(/C=C/C(=O)c3nccn3C)cc2)cc1	-79.1% (active)
Cc1nnc(NC(=O)c2nc(S(=O)(=O)Cc3ccc(F)cc3)ncc2Cl)s1	48.3%
Cc1ccccc1/C=C1\CN(C(=O)OC(C)(C)C)C/C(=C\c2ccccc2C)C1=O	25.8%
C[C@]12C=CC(=O)C=C1CCC1C2[C@@H](O)C[C@@]2(C)C1CC[C@]2(O)C(=O)COC(=O)CCC(=O)O (stereo not given in full)	102%
